Test results: PubChem BioAssay AID1159580 (chemical genetic matrix, 2015)
Among all 5,500 compounds or so, about 2,000 (36%) were called active. About 18% were inconclusive and are not listed. Rule as the data show it: active = normalized growth mostly below about 0.91 (no sharp cut-off); inconclusive = no clear call, values can overlap the other calls; inactive = mostly above about 0.92. This is one part of the list.

Test: chemical genetic growth profiling, strain panel (AID 1159580);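 also: tested at 20 µM; growth read once vehicle control cultures reached saturation at 30 °C; 1 = growth at the plate median or of vehicle wells; lower values mean less growth of the strain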
Settings: growth OD

Measured: normalized growth

CC1(C)O[C@@H]2CC3C4CCC5=CC(=O)C=C[C@]5(C)[C@@]4(F)[C@@H](O)C[C@]3(C)[C@]2(C(=O)CO)O1 (some centres not stated)
inactive: S. cerevisiae deletion strains, locus YJR075W, strain HOC1, active compounds read low 1.01 | S. cerevisiae deletion strains, locus YKL009W, strain mrt4, active compounds read low 1.01 | S. cerevisiae deletion strains, locus YKL068W, active compounds read low 0.999 | S. cerevisiae deletion strains, locus YKL085W, strain MDH1 (second series), active compounds read low 0.996 | S. cerevisiae deletion strains, locus YKL085W, strain MDH1, active compounds read low 0.996 | S. cerevisiae deletion strains, locus YKL160W, strain elf1, active compounds read low 0.968 | S. cerevisiae deletion strains, locus YKL190W, strain CNB1, active compounds read low 1.02 | S. cerevisiae deletion strains, locus YKR001C, strain vps1, active compounds read low 1.01 | S. cerevisiae deletion strains, locus YKR026C, strain gcn3, active compounds read low 1.01 | S. cerevisiae deletion strains, locus YKR091W, strain srl3, active compounds read low 0.992 | S. cerevisiae deletion strains, locus YLL001W, strain dnm1, active compounds read low 1.01 | S. cerevisiae deletion strains, locus YLL026W, active compounds read low 0.982 | S. cerevisiae deletion strains, locus YLL041C, strain sdh2, active compounds read low 0.999 | S. cerevisiae deletion strains, locus YLR027C, strain aat2, active compounds read low 1 | S. cerevisiae deletion strains, locus YLR039C, strain RIC1, active compounds read low 1.01 | S. cerevisiae deletion strains, locus YLR058C, strain SHM2, active compounds read low 1.02 | S. cerevisiae deletion strains, locus YLR102C, strain apc9, active compounds read low 0.998 | S. cerevisiae deletion strains, locus YLR113W, strain HOG1, active compounds read low 0.984 | S. cerevisiae deletion strains, locus YLR221C, strain rsa3, active compounds read low 0.974 | S. cerevisiae deletion strains, locus YLR258W, strain gsy2, active compounds read low 0.979 | S. cerevisiae deletion strains, locus YLR262C, strain YPT6 (second series), active compounds read low 1.01 | S. cerevisiae deletion strains, locus YLR262C, strain YPT6, active compounds read low 1.03 | S. cerevisiae deletion strains, locus YLR268W, strain sec22, active compounds read low 1 | S. cerevisiae deletion strains, locus YLR320W, strain mms22, active compounds read low 0.96 | S. cerevisiae deletion strains, locus YLR330W, strain CHS5, active compounds read low 1.01 | S. cerevisiae deletion strains, locus YLR342W, strain FKS1 (second series), active compounds read low 1.01 | S. cerevisiae deletion strains, locus YLR342W, strain FKS1, active compounds read low 0.986 | S. cerevisiae deletion strains, locus YLR357W, strain rsc2, active compounds read low 0.948 | S. cerevisiae deletion strains, locus YLR370C, strain arc18, active compounds read low 0.996 | S. cerevisiae deletion strains, locus YLR371W, strain rom2, active compounds read low 0.995 | S. cerevisiae deletion strains, locus YLR384C, strain iki3, active compounds read low 0.995 | S. cerevisiae deletion strains, locus YLR418C, strain cdc73, active compounds read low 0.967 | S. cerevisiae deletion strains, locus YML016C, strain PPZ1, active compounds read low 1.01 | S. cerevisiae deletion strains, locus YML032C, strain rad52, active compounds read low 0.997 | S. cerevisiae deletion strains, locus YML120C, strain ndi1, active compounds read low 0.995 | S. cerevisiae deletion strains, locus YML124C, strain tub3, active compounds read low 1.01 | S. cerevisiae deletion strains, locus YMR058W, strain fet3, active compounds read low 1 | S. cerevisiae deletion strains, locus YMR078C, strain ctf18, active compounds read low 0.995 | S. cerevisiae deletion strains, locus YMR125W, strain sto1, active compounds read low 0.992 | S. cerevisiae deletion strains, locus YMR129W, active compounds read low 1.01 | S. cerevisiae deletion strains, locus YMR205C, strain PFK2, active compounds read low 0.961 | S. cerevisiae deletion strains, locus YMR223W, strain ubp8, active compounds read low 1.01 | S. cerevisiae deletion strains, locus YMR231W, strain pep5, active compounds read low 0.998 | S. cerevisiae deletion strains, locus YMR263W, strain SAP30, active compounds read low 1 | S. cerevisiae deletion strains, locus YMR307W, strain GAS1, active compounds read low 0.998 | S. cerevisiae deletion strains, locus YNL067W, strain RPL9B, active compounds read low 1.02 | S. cerevisiae deletion strains, locus YNL071W, strain lat1, active compounds read low 1 | S. cerevisiae deletion strains, locus YNL128W, strain TEP1, active compounds read low 1.02 | S. cerevisiae deletion strains, locus YNL153C, strain GIM3, active compounds read low 1.01 | S. cerevisiae deletion strains, locus YNL183C, strain NPR1, active compounds read low 0.955 | S. cerevisiae deletion strains, locus YNL209W, strain ssb2, active compounds read low 1 | S. cerevisiae deletion strains, locus YNL233W, strain BNI4, active compounds read low 1.01 | S. cerevisiae deletion strains, locus YNL248C, strain rpa49, active compounds read low 0.991 | S. cerevisiae deletion strains, locus YNL250W, strain rad50, active compounds read low 0.993 | S. cerevisiae deletion strains, locus YNL271C, strain bni1, active compounds read low 1.01 | S. cerevisiae deletion strains, locus YNL298W, strain CLA4, active compounds read low 1.01 | S. cerevisiae deletion strains, locus YNL307C, strain MCK1, active compounds read low 1 | S. cerevisiae deletion strains, locus YNL322C, strain KRE1 (second series), active compounds read low 0.961 | S. cerevisiae deletion strains, locus YNL322C, strain KRE1, active compounds read low 1.01 | S. cerevisiae deletion strains, locus YNR049C, strain mso1, active compounds read low 1.01 | S. cerevisiae deletion strains, locus YNR052C, strain pop2, active compounds read low 1 | S. cerevisiae deletion strains, locus YOL006C, strain TOP1, active compounds read low 1.02 | S. cerevisiae deletion strains, locus YOL012C, strain htz1 0.691 | S. cerevisiae deletion strains, locus YOL147C, strain pex11, active compounds read low 1.01 | S. cerevisiae deletion strains, locus YOR001W, strain rrp6, active compounds read low 1 | S. cerevisiae deletion strains, locus YOR061W, strain CKA2, active compounds read low 1.01 | S. cerevisiae deletion strains, locus YOR069W, strain VPS5, active compounds read low 1.02 | S. cerevisiae deletion strains, locus YOR070C, strain gyp1, active compounds read low 0.994 | S. cerevisiae deletion strains, locus YOR080W, strain dia2, active compounds read low 0.998 | S. cerevisiae deletion strains, locus YOR083W, strain WHI5, active compounds read low 0.956 | S. cerevisiae deletion strains, locus YOR106W, strain vam3, active compounds read low 0.966 | S. cerevisiae deletion strains, locus YOR136W, strain idh2, active compounds read low 0.998 | S. cerevisiae deletion strains, locus YOR144C, strain elg1, active compounds read low 1.01 | S. cerevisiae deletion strains, locus YOR184W, strain ser1, active compounds read low 0.99 | S. cerevisiae deletion strains, locus YOR231W, strain MKK1, active compounds read low 0.981 | S. cerevisiae deletion strains, locus YOR265W, strain rbl2, active compounds read low 0.985 | S. cerevisiae deletion strains, locus YOR270C, strain vph1, active compounds read low 1.04 | S. cerevisiae deletion strains, locus YOR290C, strain snf2, active compounds read low 0.979 | S. cerevisiae deletion strains, locus YOR316C, strain cot1, active compounds read low 0.994 | S. cerevisiae deletion strains, locus YPL051W, strain arl3, active compounds read low 0.976 | S. cerevisiae deletion strains, locus YPL055C, strain LGE1, active compounds read low 1.05 | S. cerevisiae deletion strains, locus YPL078C, strain atp4, active compounds read low 0.992 | S. cerevisiae deletion strains, locus YPL106C, strain sse1, active compounds read low 0.923 | S. cerevisiae deletion strains, locus YPL240C, strain hsp82, active compounds read low 1 | S. cerevisiae deletion strains, locus YPL241C, strain CIN2, active compounds read low 1.01 | S. cerevisiae deletion strains, locus YPL256C, strain CLN2, active compounds read low 0.97 | S. cerevisiae deletion strains, locus YPR119W, strain clb2, active compounds read low 0.994 | S. cerevisiae deletion strains, locus YPR141C, strain kar3, active compounds read low 0.998 | S. cerevisiae deletion strains, locus YPR163C, strain tif3, active compounds read low 1.01 | S. cerevisiae deletion strains, locus YPR167C, strain met16, active compounds read low 0.997 | S. cerevisiae deletion strains, strain wtn01, active compounds read low 0.989 | S. cerevisiae strains, strain wild type, active compounds read low 1.01
